Screens as filed in PubChem BioAssay.
Peg3 prom inh: reduces Peg3 promoter-driven luciferase expression in HeLa; HeLa PEG-Prom luciferase reporter, luminescence, overnight; inhibition, % at 20 µM; 1.7% of 360,000 active;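 active = inhibition of at least 50% at 20 µM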
HIF-2a inh: HIF-2a inhibition; 0.72% of 360,000 active; AID 624352; 786-0 RCC cells HIF-2a reporter, luciferase luminescence, overnight; inhibition, % at 18.8 µM;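 active = inhibition of the luminescence signal of 40% or more relative to plate controls, in a single-dose primary screen at 18.75 µM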
TRPM1 prom inh: reduces MITF-dependent TRPM1 promoter luciferase signal; 0.83% of 330,000 active; SK-MEL-5 TRPM1 promoter luciferase, 24 h; inhibition, % at 12.5 µM;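 active = mean inhibition across replicates of 60% or more, whatever share of single replicates reaches that level; inconclusive = some that reach 60%, reason not given; inactive = mean inhibition across replicates below 60%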
KKLEB cytotox: CF airway cell cytotoxicity counter-screen. KKLEB CF airway cells viability, ATPlite luminescence, overnight; active compounds read low; cells stimulated with P. aeruginosa culture filtrate. activity change (cytotoxicity), % at 5 µM. 0.36% of 360,000 active. AID 602141;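 active = corrected activity change at or below -50% at 5 µM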
Shn3 inh set2: reduces Shn3 3'UTR luciferase signal in osteoblasts; AID 588674; inhibition, % at 12.5 µM; Clone20 osteoblast Shn3 3'UTR firefly luciferase, 24 h; 0.52% of 360,000 active;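 active = mean inhibition of at least 75% with every replicate also reaching 75%; inconclusive = mean inhibition at least 75% but some replicate below; inactive = mean inhibition below 75%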;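 also: 0% = median of neutral control wells and 100% = pilot-screen positive control compound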
CF NFkB block: blocks PAF-induced NF-kB reporter in cystic fibrosis cells. KKLEB NF-kB-GFP reporter, GFP fluorescence overnight. inhibition, % at 5 µM. 0.86% of 360,000 active;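 active = at least 50% inhibition at 5 µM, scaled per plate between neutral and stimulator controls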;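 also: PAF is a Pseudomonas aeruginosa culture filtrate used as stimulus; plate controls were PAF-stimulated DMSO wells for no effect and unstimulated DMSO wells for full effect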
Mdm2-MdmX confirm: Mdm2/MdmX (human) interaction inhibition, confirmed | 99% of 740 active | SaOS-2 split-luciferase Mdm2/MdmX complementation, luminescence | AID 504601 | inhibition, % at 8 µM | shares compounds with HIF-2a inh;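 active = mean inhibition of the luminescence signal across two replicates at or above 26 percent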
Target sequence (O15151 whole entry, looked up): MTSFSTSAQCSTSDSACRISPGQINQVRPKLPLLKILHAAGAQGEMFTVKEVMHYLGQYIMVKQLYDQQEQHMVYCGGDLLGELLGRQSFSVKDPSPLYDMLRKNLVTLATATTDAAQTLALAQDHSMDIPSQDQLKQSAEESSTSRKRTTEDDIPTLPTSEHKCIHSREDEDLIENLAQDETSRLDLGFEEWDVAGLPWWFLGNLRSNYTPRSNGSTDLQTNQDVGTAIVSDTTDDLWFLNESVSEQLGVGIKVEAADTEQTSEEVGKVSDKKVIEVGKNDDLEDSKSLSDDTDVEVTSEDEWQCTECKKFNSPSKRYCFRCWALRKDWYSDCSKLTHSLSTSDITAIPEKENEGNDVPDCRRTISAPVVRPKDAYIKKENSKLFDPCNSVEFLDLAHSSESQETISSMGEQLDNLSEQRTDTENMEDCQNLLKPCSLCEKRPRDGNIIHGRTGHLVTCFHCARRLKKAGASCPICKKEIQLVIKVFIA
Target sequence (Q00987 whole entry, looked up): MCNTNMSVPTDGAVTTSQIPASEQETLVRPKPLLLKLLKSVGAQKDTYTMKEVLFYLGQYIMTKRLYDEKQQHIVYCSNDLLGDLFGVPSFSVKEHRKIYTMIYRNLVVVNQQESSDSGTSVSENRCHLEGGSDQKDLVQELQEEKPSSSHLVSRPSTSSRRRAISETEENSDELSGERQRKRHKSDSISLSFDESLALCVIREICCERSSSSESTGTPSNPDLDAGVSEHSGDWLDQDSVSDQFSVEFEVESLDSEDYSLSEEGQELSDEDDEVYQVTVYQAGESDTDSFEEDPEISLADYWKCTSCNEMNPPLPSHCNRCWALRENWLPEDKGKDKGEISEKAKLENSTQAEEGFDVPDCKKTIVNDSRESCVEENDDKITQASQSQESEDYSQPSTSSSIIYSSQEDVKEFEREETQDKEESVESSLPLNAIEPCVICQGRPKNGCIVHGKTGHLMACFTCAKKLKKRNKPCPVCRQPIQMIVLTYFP
HIF-2a inh conf: confirmation of HIF-2a inhibitors; inhibition, % at 18.8 µM; 56% of 1,800 active; 786-0 RCC cells, HIF-2a luciferase reporter luminescence, overnight; shares compounds with HIF-2a inh;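 active = mean inhibition across four replicates of at least 40 percent at the single tested concentration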
HIF-1a counter: inhibits HIF-1a reporter, a counter-screen for HIF-2a inhibitors. shares compounds with HIF-2a inh. MiaPaCa-2 HIF-1a luciferase reporter, desferoxamine, overnight. inhibition, % at 18.8 µM. 72% of 1,800 active. AID 651589;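 active = mean inhibition of the reporter signal across four replicates at the single tested dose of 50% or more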
The depositor's hits bear a star; ? = inconclusive; · = no result given. Compounds with a hit are over-represented: about 2.8% of the library has one in this group of screens.

SMILES | Peg3 prom inh | HIF-2a inh | TRPM1 prom inh | KKLEB cytotox | Shn3 inh set2 | CF NFkB block | HIF-2a inh conf | HIF-1a counter | others
Cc1ccccc1NC1=C/C(=N\S(=O)(=O)c2cccs2)c2ccccc2C1=O | 102.1* | 92.8* | 86.5* | -93.4* | 97.5* | 93.7* | · | · | Mdm2-MdmX confirm=103.2*
O=C(Nc1ccc(F)cc1)c1nc(S(=O)(=O)Cc2ccccc2)ncc1Cl | 99.5* | 85.7* | 62.1* | -75.3* | 94.5* | 101.3* | 99.4* | 59.6* | Mdm2-MdmX confirm=101.7*
CCCCOc1ccc(C(=O)NCC(=O)NCCOc2ccccc2OC)cc1 | -10.5 | 2.9 | 6.4 | -13.0 | 2.1 | 2.4 | · | ·
CCC(Sc1nc2n[nH]c(C)c2c(=N)n1-c1cccc(Cl)c1)C(=O)NCCOC (stereo not drawn) | 26.0 | 23.9 | 4.6 | -13.0 | 22.3 | 16.0 | · | ·
COc1ccc(NC(=O)c2ccccc2NC(=O)C2CCCCC2C(=O)O)cc1 (stereo not drawn) | -28.2 | -77.6 | -21.3 | 6.5 | -66.4 | -12.3 | · | ·
O=C(NN=Cc1ccc2c(c1)OCO2)NN=Cc1ccc2c(c1)OCO2 | -65.8 | -134.4 | -28.1 | 7.6 | -37.0 | -31.0 | · | ·
O=C(O)CC(C(=O)Nc1ccc(Cl)cc1)N1CCCCCC1 (stereo not drawn) | 16.4 | 18.9 | -17.8 | 0.6 | 20.7 | 1.8 | · | ·
COc1ccccc1C(CNC(=O)c1ccc(C)c(S(=O)(=O)N2CCCCC2)c1)N1CCCC1 (stereo not drawn) | -6.0 | 4.3 | 1.3 | -0.8 | 0.9 | 14.7 | · | ·
Cc1ccc(-c2cc(C(=O)N3CC(C)OC(C)C3)c3ccccc3n2)o1 (stereo not drawn) | -39.5 | -29.6 | -18.5 | -6.8 | -6.2 | 2.9 | · | ·
Cc1ccccc1CS(=O)(=O)c1ncc(Cl)c(C(=O)Nc2ccc(F)cc2)n1 | 107.5* | 92.6* | 91.0* | -98.6* | 94.6* | 88.6* | 74.3* | 51.0* | Mdm2-MdmX confirm=103.0*
Cc1ccc(S(=O)(=O)/N=C(\Sc2ccccc2)c2ccccc2)cc1 | 56.0* | 43.3* | 44.6 | 2.6 | -2.8 | 0.6 | 55.8* | 48.9
CC1CCC(C(C)C)C(OC(=O)Cn2c(-c3ccc(F)cc3)[n+](C)c3ccccc32)C1 (stereo not drawn) | 62.1* | -5.8 | 79.6* | -53.9* | 72.0 | 49.5 | · | · | Mdm2-MdmX confirm=99.5*
N#Cc1ccsc1NC(=O)COC(=O)CCCSc1nc2ccccc2s1 | 10.2 | 63.9* | 14.4 | 0.1 | 13.7 | 7.9 | 69.2* | 52.7*
CC1(C)CC(=O)C2=C(C1)OC1=C(C(=O)CC(C)(C)C1)C2c1ccc(O)cc1O | 108.0* | 92.9* | 101.5* | -53.6* | 93.8* | 97.2* | 96.7* | 106.2* | Mdm2-MdmX confirm=103.0*
CC(C)(C)NC(=O)CSc1nc(O)cc(=O)[nH]1 | 10.4 | 40.6* | 7.2 | 21.7 | 1.3 | -19.7 | 6.1 | -1.4
Cc1ccc(-c2nc3cc(N)ccc3o2)cc1Br | -302.8 | -125.7 | -25.4 | 4.0 | -65.4 | -4.0 | · | ·
O=C(O)COc1ccc2oc3ccccc3c2c1 | 13.7 | 53.0* | 15.4 | 4.8 | 11.7 | -2.7 | 68.5* | 29.7
CN(C)c1ncnc2c1ncn2[C@H]1CN(Cc2cccnc2)C[C@@H](CO)O1 | 4.6 | 1.4 | · | -2.5 | -6.6 | -12.7 | · | ·
CCC(C)(C)c1ccc(OCCCC[n+]2ccccc2)c(C(C)(C)CC)c1 | 92.8* | 25.1 | 99.9* | -50.4* | 81.1 | 62.5* | · | · | Mdm2-MdmX confirm=103.0*
COc1ccccc1CNC(=O)COC(=O)c1cnc(C)cn1 | -0.3 | 3.3 | · | -1.8 | -11.0 | 2.4 | · | ·
CCN(CC)CCOc1ccc2c(c1)C(=NO)c1cc(OCCN(CC)CC)ccc1-2 | 107.2* | 54.4* | 102.7* | -25.5 | -2.0 | 15.0 | 33.1 | 106.9*
COC(=O)C(C(C)=O)C1=C/C(=N\S(=O)(=O)c2ccc(C)cc2)c2ccccc2C1=O (stereo not drawn) | 19.8 | 5.3 | 16.6 | 5.9 | 20.8 | 3.7 | · | ·
COc1ccccc1OCCn1cc(/C=C(\C#N)C(=O)NCc2ccco2)c2ccccc21 | 13.8 | 18.0 | 9.7 | -16.8 | 17.8 | 15.2 | · | ·
Cc1nc2cc(-c3ccc(Cl)cc3)nn2c(C)c1CCC(=O)NC(C)c1ccc2c(c1)OCCO2 (stereo not drawn) | 8.6 | 81.9* | 52.6 | -5.3 | 67.5 | -1.4 | 92.8* | 89.1*
COc1ccc2c(c1)C(=O)N(c1ccccc1OC)C(=O)C2(C)C | 11.3 | 13.3 | 16.6 | -7.9 | 6.2 | 7.3 | · | ·
SMILES | Peg3 prom inh | HIF-2a inh | TRPM1 prom inh | KKLEB cytotox | Shn3 inh set2 | CF NFkB block | HIF-2a inh conf | HIF-1a counter | others
O=C(C#Cc1ccccc1)Nc1ccc(F)cc1 | -207.3 | -147.6 | -52.6 | 4.0 | -83.4 | -8.3 | · | ·
Cc1ccc(NC(=O)c2nc(S(=O)(=O)Cc3ccccc3)ncc2Cl)cc1 | 100.5* | 94.6* | 94.7* | -99.8* | 95.1* | 92.0* | 98.3* | 96.1* | Mdm2-MdmX confirm=102.2*
COc1ccc(OC)c(-n2c(C)ccc2-c2ccc(S(C)(=O)=O)cc2)c1 | 10.9 | -5.0 | -3.0 | -5.4 | -1.2 | 1.9 | · | ·
CC1CCN(CCCCOc2ccc(C(C)(C)C)cc2)CC1 | -0.8 | 5.8 | -0.2 | 10.2 | -14.9 | 4.0 | · | ·
c1ccc(Nc2ncnc3sc4c(c23)CCC4)cc1 | 6.3 | -18.2 | -7.4 | -8.6 | -6.0 | 11.7 | · | ·
C=CCn1cccc(/C=C/C(=O)c2ccc(C(C)(C)C)cc2)c1=S | 102.0* | 70.5* | 3.5 | -52.5* | 75.1 | 37.2 | 60.8* | 105.2*
C[n+]1c(-c2ccccc2)cc2c(=Cc3ccc([N+](=O)[O-])cc3)c3ccccc3n21 | 31.1 | -20.8 | 49.3 | -11.4 | 52.9 | 36.7 | · | ·
CS(=O)(=O)c1nc(-c2ccccc2)cc(-c2ccccc2)c1C#N | 101.2* | 76.0* | 41.4 | -15.3 | 30.2 | 61.1* | 34.1 | 106.2*
O=c1cc(C(Cl)(Cl)Cl)oc2c1ccc1ccccc12 | 105.9* | 34.9 | 69.2* | 7.9 | 75.1 | 6.1 | · | · | Mdm2-MdmX confirm=103.0*
CNC(=S)NNC(=O)c1noc(C)c1C(=O)N1CCN(C(c2ccccc2)c2ccccc2)CC1 | 8.8 | 9.1 | 4.3 | 8.2 | -19.2 | 3.2 | · | ·
O=c1[nH]c(SCc2nc3c(cnn3-c3ccccc3)c(=O)[nH]2)nc2ccccc12 | -251.9 | -255.5 | -17.0 | 6.5 | 49.3 | -7.9 | · | ·
O=C(O)c1ccc(/C=N/NC(=O)c2ccc3c(c2)OCCO3)cc1 | 3.6 | -17.0 | 6.0 | -1.6 | -44.0 | 11.0 | · | ·
COc1ccc(NC(=O)/C(C#N)=C/c2c(C)nn(-c3ccc(F)cc3)c2Cl)cc1OC | 22.3 | 42.8* | -2.8 | -3.1 | 14.3 | 16.7 | 11.0 | 54.0*
CC1=CC(C)(C)Nc2ccc(OC(=O)CN3C(=O)c4cccc5cccc(c45)C3=O)cc21 | -22.8 | 73.6* | 22.1 | 5.2 | 31.3 | -4.6 | 88.7* | 72.4*
